A number with no mark means an inactive call. The list shows a part of the results. The source made the active and inactive calls.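 The calls were made as follows, unless noted: active = membrane potential signal shifting up or down by more than 3 SD of buffer-only wells, on both duplicate plates; inactive = the rest.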

Assay [1] can be described thus: nonspecific flux increase, KCNQ1-free cells – parental CHO cells, counter-screen for KCNQ1 potentiator project (AID 493006;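 active = duplicate-averaged activation above buffer control mean plus 5 SD of those controls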;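 as to activation: fluorescence ratio of max minus min over baseline after K+ and Tl+ depolarization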). To be noted: parental CHO-K1 cells, FluxOR thallium flux, at 10 µM; hits give high values. On the technique in general: Counterscreens check selectivity or assay interference.
The target of assay [2] is Potassium voltage-gated channel subfamily KQT member 1 (Homo sapiens) (UniProt P51787). The experiment in a line: enhancement of KCNQ1 channel thallium flux – FluxOR thallium flux, CHO cells, duplicates, confirmation (AID 493007;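 active = potentiation averaged over duplicate wells exceeding buffer-only control mean by more than 3 SD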;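 as to outcome: cells depolarized by a potassium plus thallium sulfate stimulus after compound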;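 as to potentiation: 0% = buffer-only wells and 100% = R-L3 activator control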). The conditions noted are these: KCNQ1 cell line, FluxOR thallium flux fluorescence, at 10 µM; hits give high values, % of reference activator effect, buffer zero.

The target in assay [3] is Potassium voltage-gated channel subfamily KQT member 2 (Rattus norvegicus) (UniProt O88943). Kind of assay: KCNQ2 thallium flux enhancement – KCNQ2-CHO-K1 cells, selectivity assay for KCNQ1 potentiator project (AID 493009;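 active = mean duplicate potentiation above the buffer control mean plus 5 SD of buffer wells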;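 also: assay conditions were tuned for KCNQ1 rather than KCNQ2 modulators; signal is max minus min fluorescence divided by baseline after thallium stimulus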). To be noted: FluxOR thallium flux fluorescence, at 10 µM; hits give high values, scaled: buffer 0, activator control 100.
The target in assay [4] is Potassium voltage-gated channel subfamily KQT member 1 (Homo sapiens) (UniProt P51787). The experiment in a line: KCNQ1 activators by electrophysiology – IonWorks patch clamp, KCNQ1-CHO cells, orthogonal assay for KCNQ1 potentiator project, confirmation (AID 493184;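 active = current rise at least 3 SD above the untreated control mean in each of two repeat wells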). The conditions noted are these: automated patch clamp current, at 10 µM; hits give high values. A general note: Patch clamp records ionic current or voltage across a cell membrane.

The target of assay [5] is T1, Potassium voltage-gated channel subfamily E member 1 (Homo sapiens) + Potassium voltage-gated channel subfamily KQT member 1 (Homo sapiens) (UniProt P15382+P51787). Kind of assay: KCNQ1-E1 channel activation – thallium flux, CHO-K1 KCNQ1/E1 cells, selectivity assay for KCNQ1 potentiator project, confirmation (AID 493186;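 active = mean duplicate activation above the buffer control mean plus 5 SD of those controls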;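 also: 0% = assay buffer control and 100% = R-L3 activator control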). To be noted: FluxOR thallium flux, at 10 µM; hits give high values.

The nature of assay [6]: nonspecific voltage dye signal in HEK293 – cell-based, parental HEK293, counter-screen for TRPC6 inhibitor project, confirmation (AID 2780).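 As to membrane potential signal change: plate controls were buffer EC0 wells for no effect and acetylcholine ECmax wells for full effect.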 To be noted: parental HEK293 membrane potential dye fluorescence; at 10 µM.
Assay [7] addresses Short transient receptor potential channel 6 (Mus musculus) (UniProt Q61143). The experiment in a line: mouse TRPC6 channel activators, confirmation, HEK293 cells, membrane potential dye, duplicate (AID 488961;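 active = ratio signal rise beyond 5 SD above unstimulated control wells' mean, seen in both duplicate runs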). To be noted: HEK293-TRPC6 membrane potential dye fluorescence, FDSS, at 10 µM; hits give high values.
Assay [8] has as its target Potassium voltage-gated channel subfamily KQT member 1 (Homo sapiens) (UniProt P51787). Kind of assay: blockers of human KCNQ1 channel – cell-based, Tl flux, duplicate, confirmation (AID 588353;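 active = primary screen active, with duplicate mean exceeding buffer control mean plus 3 SD of buffer wells, cut at about 28% in these data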;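 also: 0% = buffer control ratio and 100% = XE991 inhibitor control ratio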). The conditions noted are these: KCNQ1 cell line, FluxOR thallium flux fluorescence, at 10 µM, hits give high values.
The nature of assay [9]: nonspecific activity in CHO-K1 cells without KCNQ1 – parental CHO cells, Tl flux, counter-screen for KCNQ1 inhibitor project (AID 588366;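 active = mean of duplicate thallium-flux fluorescence ratios in parental host cells more than 5 SD below the buffer control mean, cut at about 0.38 in these data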;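 also: ratio is peak minus minimum fluorescence divided by baseline fluorescence; actives read low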). The conditions noted are these: parental CHO-K1, FluxOR thallium flux fluorescence ratio; at 10 µM; hits give low values; zero means no signal rise above baseline.
In assay [10] the target is Potassium voltage-gated channel subfamily KQT member 2 (Rattus norvegicus) (UniProt O88943). Kind of assay: block of rat KCNQ2 potassium channel – cell-based, selectivity assay for KCNQ1 inhibitor project (AID 651746;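 active = mean percent inhibition of the KCNQ2 thallium signal more than 5 SD above the buffer-only control wells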;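 also: 0% = buffer control wells and 100% = XE-991 inhibitor control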). The conditions noted are these: KCNQ2 cells, FluxOR thallium flux fluorescence, at 10 µM; hits give high values.
The target in assay [11] is T1, Potassium voltage-gated channel subfamily E member 1 (Homo sapiens) + Potassium voltage-gated channel subfamily KQT member 1 (Homo sapiens). Kind of assay: block of human IKs channel complex – CHO-K1 cells, thallium flux, FluxOR, selectivity assay for KCNQ1 inhibitor project (AID 652147;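 active = mean percent inhibition of duplicate wells above the buffer-only control mean plus 3 SD of those controls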). The conditions noted are these: KCNQ1/KCNE1 cells, FluxOR thallium flux fluorescence, at 10 µM; hits give high values.

Assay [12] can be described thus: nonspecific voltage dye response without TRPC6 – cell-based, parental HEK293, counter-screen for TRPC6 modulator project, confirmation (AID 488924;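 active = membrane potential signal moves up or down beyond 5 SD from buffer-only wells, on both duplicate plates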). The conditions noted are these: parental HEK293, membrane potential dye fluorescence; at 10 µM.
Assay [13] is described as follows: membrane potential response modulators in host HEK293 cells – cell-based, second counter-screen, parental HEK293, membrane potential dye, counter-screen for TRPC6 modulator project, confirmation (AID 488926;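 active = membrane potential signal drops by more than 5 SD from the mean control signal, in both duplicate plates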). To be noted: parental HEK293, membrane potential dye fluorescence, at 10 µM, after compound, maximal acetylcholine stimulation; hits give high values.
For assay [14], the system named is Transient receptor potential cation channel subfamily C member 4 (mouse). Kind of assay: off-target membrane potential effects via mouse TRPC4 – cell-based, HEK293 TRPC4/mu-opioid, membrane potential dye, selectivity assay for TRPC6 modulator project, confirmation (AID 488927;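 active = membrane potential signal moved up or down beyond 5 SD of buffer control wells, in both duplicate plates, actives on both sides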;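 as to percent change from control (negative = decrease, positive = increase): plate controls were assay buffer wells for no effect and DAMGO maximal-effect wells for full effect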). The conditions noted are these: membrane potential fluorescence, at 10 µM.
Assay [15] deals with TRPC4 (transient receptor potential cation channel C4), mouse. The experiment in a line: DAMGO-evoked mouse TRPC4 response blockade – cell-based, second screen, HEK293 TRPC4/mu-opioid, membrane potential dye, selectivity assay for TRPC6 modulator project, confirmation (AID 488928;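 active = drop in membrane potential signal beyond 5 SD of the control wells in both duplicate plates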;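 also: TRPC4 counter screen for TRPC6 hits run under conditions tuned for TRPC6 not TRPC4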). To be noted: membrane potential dye fluorescence, at 10 µM, stimulated with maximal-effect DAMGO; hits give high values.

Chain of Short transient receptor potential channel 6 (Mus musculus) (Q61143 whole entry, looked up): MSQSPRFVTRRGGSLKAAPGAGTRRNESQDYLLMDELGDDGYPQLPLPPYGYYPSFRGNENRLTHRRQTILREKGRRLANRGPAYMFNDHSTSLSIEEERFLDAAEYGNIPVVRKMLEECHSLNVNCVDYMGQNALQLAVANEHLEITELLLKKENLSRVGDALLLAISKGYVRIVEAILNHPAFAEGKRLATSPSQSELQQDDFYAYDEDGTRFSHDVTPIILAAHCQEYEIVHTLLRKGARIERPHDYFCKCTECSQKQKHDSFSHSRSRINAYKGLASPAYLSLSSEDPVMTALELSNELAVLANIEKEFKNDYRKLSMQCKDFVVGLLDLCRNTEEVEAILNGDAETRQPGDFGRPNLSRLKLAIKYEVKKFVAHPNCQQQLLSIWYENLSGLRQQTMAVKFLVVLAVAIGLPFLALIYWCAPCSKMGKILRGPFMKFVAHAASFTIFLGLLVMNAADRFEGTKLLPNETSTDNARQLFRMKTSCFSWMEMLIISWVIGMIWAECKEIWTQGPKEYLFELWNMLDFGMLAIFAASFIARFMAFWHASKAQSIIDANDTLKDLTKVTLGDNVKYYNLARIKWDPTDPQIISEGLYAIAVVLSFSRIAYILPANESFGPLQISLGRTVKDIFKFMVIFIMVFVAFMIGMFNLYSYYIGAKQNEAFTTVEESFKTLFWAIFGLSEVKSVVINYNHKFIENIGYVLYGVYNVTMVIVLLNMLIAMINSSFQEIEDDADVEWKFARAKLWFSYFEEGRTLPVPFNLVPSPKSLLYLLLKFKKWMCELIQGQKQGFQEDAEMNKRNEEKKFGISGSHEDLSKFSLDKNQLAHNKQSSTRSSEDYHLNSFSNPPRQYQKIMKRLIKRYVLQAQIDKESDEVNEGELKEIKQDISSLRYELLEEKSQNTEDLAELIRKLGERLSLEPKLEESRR
Chain of Potassium voltage-gated channel subfamily KQT member 1 (Homo sapiens) (P51787 whole entry, looked up): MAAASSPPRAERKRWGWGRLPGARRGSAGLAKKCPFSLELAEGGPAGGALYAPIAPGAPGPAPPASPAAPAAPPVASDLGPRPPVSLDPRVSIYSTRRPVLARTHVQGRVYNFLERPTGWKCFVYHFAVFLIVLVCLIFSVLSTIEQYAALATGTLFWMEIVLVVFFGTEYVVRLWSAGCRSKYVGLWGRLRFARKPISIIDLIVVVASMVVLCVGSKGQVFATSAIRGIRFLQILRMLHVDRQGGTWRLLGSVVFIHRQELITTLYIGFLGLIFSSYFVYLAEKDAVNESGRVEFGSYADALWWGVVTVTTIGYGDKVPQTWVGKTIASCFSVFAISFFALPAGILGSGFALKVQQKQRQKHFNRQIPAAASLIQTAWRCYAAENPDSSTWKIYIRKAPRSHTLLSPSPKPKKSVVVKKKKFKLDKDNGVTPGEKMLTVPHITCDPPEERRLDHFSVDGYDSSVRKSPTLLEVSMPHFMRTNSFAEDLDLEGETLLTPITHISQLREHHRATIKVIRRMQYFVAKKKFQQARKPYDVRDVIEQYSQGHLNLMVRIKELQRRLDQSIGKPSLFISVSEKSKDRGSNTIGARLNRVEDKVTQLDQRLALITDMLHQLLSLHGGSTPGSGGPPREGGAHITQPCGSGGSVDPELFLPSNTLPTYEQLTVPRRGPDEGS
Chain of Potassium voltage-gated channel subfamily KQT member 2 (Rattus norvegicus) (O88943 whole entry, looked up): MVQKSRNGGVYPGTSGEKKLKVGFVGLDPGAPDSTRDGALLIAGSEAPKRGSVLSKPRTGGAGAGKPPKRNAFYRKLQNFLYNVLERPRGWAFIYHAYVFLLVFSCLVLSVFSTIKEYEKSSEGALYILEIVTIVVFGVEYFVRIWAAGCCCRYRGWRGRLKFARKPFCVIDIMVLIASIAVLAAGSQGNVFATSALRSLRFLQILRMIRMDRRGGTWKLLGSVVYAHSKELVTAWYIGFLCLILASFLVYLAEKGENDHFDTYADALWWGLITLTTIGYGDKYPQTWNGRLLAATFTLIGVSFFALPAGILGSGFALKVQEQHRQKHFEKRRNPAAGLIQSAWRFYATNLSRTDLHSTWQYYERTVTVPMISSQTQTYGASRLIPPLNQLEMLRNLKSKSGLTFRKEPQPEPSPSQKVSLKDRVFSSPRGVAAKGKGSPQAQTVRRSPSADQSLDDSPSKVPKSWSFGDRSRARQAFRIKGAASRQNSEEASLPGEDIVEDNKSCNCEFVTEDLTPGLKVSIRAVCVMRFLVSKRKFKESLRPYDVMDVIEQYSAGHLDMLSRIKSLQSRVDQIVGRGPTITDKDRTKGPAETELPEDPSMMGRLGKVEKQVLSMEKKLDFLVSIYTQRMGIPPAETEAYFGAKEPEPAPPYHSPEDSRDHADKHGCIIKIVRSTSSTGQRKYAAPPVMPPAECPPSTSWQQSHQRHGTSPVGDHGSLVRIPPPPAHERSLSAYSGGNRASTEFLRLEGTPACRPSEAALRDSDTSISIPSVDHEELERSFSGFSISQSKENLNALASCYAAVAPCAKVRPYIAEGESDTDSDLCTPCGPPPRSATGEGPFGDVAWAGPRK
T1 sequence (P51787 whole entry, looked up): as the sequence (P51787 whole entry, looked up) above

As to `COc1ccc(C(=O)NNC(=S)NC(=O)c2ccccc2)cc1`, the result in [1] and in [4] was inactive. In addition, the potentiation in assay [2] was 58.5% (active); in [3], 166% (active). For the same molecule, the activation in [5] is 20.5% (active).

As for `CC(C)(C)c1ccc(C(=O)NC(=S)NNC(=O)COc2ccccc2)cc1`, in assay [1], the activation is 186% (active). Further, the potentiation was 59.5% (active) in [2] and 208% (active) in [3]. The result in assay [4] was inactive.

For `O=C(NNS(=O)(=O)c1ccc(Cl)cc1)C1CCN(Cc2ccccc2)CC1`, in assay [6], the membrane potential signal change was 0.15% (active). Also, the molecule was called inactive in [7].

On to `CC(C)(C)NCc1cc(Br)ccc1OC1CCCC1`, for which, in assay [6], the membrane potential signal change is 38.4% (active).

Regarding `Cc1cc(Nc2ccc(N3CCOCC3)cc2)c2cccc(C)c2n1`, in assay [6], the membrane potential signal change was -362% (active). Also, the result in [7] was inactive.

Consider `COc1ccc(CC(=O)Nc2sc(Cc3ccccc3)c(C)c2C(N)=O)cc1`, for which the result in assay [6] and in assay [7] was inactive.

On to `CC1CC(C)CN(C/C=C/c2ccccc2[N+](=O)[O-])C1` (stereo not drawn), for which, in [6], the membrane potential signal change was 0.38% (active). In assay [7], the molecule was called inactive.

In the case of `CCCCCOc1ccc(CSC2=NCCN2)cc1[N+](=O)[O-]`, the result in assay [6] and in [7] was inactive.

`CN(C)CCOC(=O)C(c1ccccc1)C1(O)CCCC1` (stereo not drawn): the membrane potential signal change in assay [6] is 0.13% (active). Besides, the molecule was called inactive in assay [7].

On to `O=C1c2ccccc2C(=O)c2c1cccc2N1CCN(Cc2ccccc2)CC1`, for which the membrane potential signal change in assay [6] is -264% (active). Also, the call in assay [7] was inactive.

Turning to `CCN(CC)CCn1c2ccc(Cl)cc2c2nc(C)sc21`, the membrane potential signal change in [6] was -267% (active). In addition, the call in assay [7] was inactive.

Consider `CC(C)CCNc1nc(N2CCCC2)c2c(c1C#N)CCN(C)C2`, for which the membrane potential signal change in assay [6] is -209% (active). Further, in assay [7], the result was inactive.

`CC(C)c1ccc(OCC(O)Cn2cnc3ccccc32)cc1` (stereo not drawn): the outcome in [6] and in [7] was inactive.

In the case of `COc1ccccc1OCCNCC(O)COc1cccc2[nH]c3ccccc3c12` (stereo not drawn), the outcome in assay [6] and in assay [7] was inactive.

`C=C(C)c1cccc(C(C)(C)NC(=O)NCCN(CC)CC)c1`: the membrane potential signal change in assay [6] was 0.09% (active). Also, the result in assay [7] was inactive.

As to `CCOC(=O)N1CCN(C(=O)c2ccc3c(c2)N(Cc2ccc(C)cc2)CCS3)CC1`, the result in assay [6] and in assay [7] was inactive.

Take `Cn1c(=O)n(C)c2cc(C(=O)Nc3ccc4c(c3)OCO4)ccc21`: the membrane potential signal change in [6] was -371% (active). The call in assay [7] was inactive.

As for `COc1ccccc1C1SCCN1C(=O)c1ccc([N+](=O)[O-])cc1` (stereo not drawn), the result in [6] and in [7] was inactive.

Take `Cn1c(=NC(=O)c2cnccn2)sc2ccccc21`: the membrane potential signal change in assay [6] was -416% (active). In addition, in assay [7], the result was inactive.

Turning to `C[C@H](NC(=O)OC(C)(C)C)c1nnc(SCC(=O)Nc2ccc(Br)cc2)o1`, the membrane potential signal change in [6] was 0.29% (active).

`CCOC(=O)N1CCC(O)(c2cc(C)c(C)cc2C)CC1`: in assay [6], the outcome was inactive.

In the case of `CCOC(=O)N1CCC(NC(=O)CN2C(=O)COc3ccc(C(C)(C)C)cc32)CC1`, in [6], the result was inactive.

As to `CCCCCCCCCCOC(=O)C[N+](C)(C)CC1CCCCC1O` (stereo not drawn), the membrane potential signal change in assay [6] was 2.25% (active). The call in [7] was inactive.

For the molecule `CN(C)c1ccc(C2N(C)C(=O)c3ccccc3N2C)cc1` (stereo not drawn), the result in assay [6] and in assay [7] was inactive.

What is called inhibition is the share of the control response that was lost under treatment. Consider `CCCc1cc(=S)n2c([nH]c3ccccc32)c1C#N`, for which the membrane potential signal change in [6] is 22.1% (active). The inhibition in assay [8] was 80.5% (active); in assay [10] it was 91.3% (active). Also, the fluorescence ratio (Tl flux) in assay [9] was 0.394. For the same molecule, the outcome in [11] was inactive.

`c1ccc(C2c3[nH]c4ccccc4c3CCN2Cc2cccn2-c2cccnc2)nc1` (stereo not drawn): the membrane potential signal change in assay [6] was -129% (active). Further, the molecule was classed as inactive in [7].

In the case of `COc1ccc(CNC(=O)c2cc3c(=O)n4ccccc4nc3n(CC3CCCO3)c2=N)cc1` (stereo not drawn), the membrane potential signal change in assay [6] is -176% (active). Also, the result in assay [7], in [1], in assay [2], in assay [3] and in assay [4] was inactive.

Take `CCN(CC)c1ccc2cc(C(N)=O)/c(=N\NC(=O)c3ccncc3)oc2c1`: the membrane potential signal change in [6] is 1.95% (active). The molecule was called inactive in [7].

Turning to `OCCC1CN(Cc2ccc3nsnc3c2)CCN1C1CCCC1` (stereo not drawn), the outcome in assay [6] and in assay [7] was inactive.

With `Cc1cc(NCc2ccccc2)nc2ccccc12`, the result in assay [1], in [2], in [3] and in assay [4] was inactive.

Turning to `Nc1ccc(C(=O)N2CCN(S(=O)(=O)c3ccc(Cl)cc3)CC2)cc1[N+](=O)[O-]`, the outcome in assay [12], in assay [13], in assay [14] and in assay [15] was inactive.

Turning to `CN1CCN(C(=O)N2c3ccccc3CCc3ccccc32)CC1`, the outcome in assay [12], in assay [13] and in assay [15] was inactive. In addition, the percent change from control (negative = decrease, positive = increase) in assay [14] is 14.5% (active).

On to `COc1ccccc1C(CNC(=O)c1cccc(NS(=O)(=O)c2ccc(Br)cc2)c1)N(C)C` (stereo not drawn), for which the result in [12], in assay [13], in [14] and in [7] was inactive. Also, the inhibition in assay [15] is 32.5% (active).

Regarding `Cc1cc(N2CCN(S(=O)(=O)c3ccc(C)c(C)c3)CC2)c2ccccc2n1`, the outcome in assay [12], in assay [13] and in assay [7] was inactive. The percent change from control (negative = decrease, positive = increase) in [14] was -10.5% (active). Besides, the inhibition in [15] is 65% (active).

The values above are taken from PubChem BioAssay.
